BoNT A protease: BoNT/A light chain protease inhibitors, primary screen, biochemical, flow cytometry, MLPCN library. Botulinum neurotoxin type A light chain protease (Clostridium botulinum A str. ATCC 3502). multiplex microsphere protease substrate cleavage. inhibition, % at 10 µM. hit rate 0.17% among 360,000. AID 588499, 2011; further: plate controls were buffer without enzyme for full effect and enzyme alone for no effect
BoNT F protease: BoNT/F light chain protease inhibitors, primary screen, biochemical, flow cytometry, MLPCN library; Botulinum neurotoxin type F light chain protease (Clostridium botulinum); Multiplex microsphere protease cleavage assay; inhibition, % at 10 µM; hit rate 0.22% among 360,000; AID 588497, 2011; in the data active means inhibition above about 35%, passing the limit was not always enough; inconclusive means no clear call, values can overlap the other calls; further: plate controls were buffer without enzyme for full effect and enzyme alone for no effect
Autofluor counter: compound fluorescence in toxin protease inhibitor counterscreen; compound autofluorescence counterscreen, microsphere flow cytometry; active compounds read high; fluorescence intensity (no concentration beside the values); hit rate 3.1% among 360,000; AID 624483; in the data active means fluorescence intensity above about 16000; inconclusive means no clear call, values can overlap the other calls
Anthrax LF inh2: Bacillus anthracis LF protease inhibitors, primary screen, biochemical, multiplex microsphere, MLPCN library; inhibition, % at 10 µM; multiplex microsphere protease cleavage assay; hit rate 0.12% among 360,000; further: plate controls were buffer without enzyme for full effect and enzyme alone for no effect
Numbers without * were called inactive; u = inconclusive. A selection: hits, their analogues and other compounds. The true share with any hit is near 3.5%. Unless noted, no stated cut-off is given here; in the data, active means inhibition above about 30%; inconclusive means no clear call, values can overlap the other calls; inactive means below that.

SMILES	BoNT A protease	BoNT F protease	Autofluor counter	Anthrax LF inh2
COc1ccc2c3c(ccc2c1)C(=O)/C(=C/O)CC3	0	9	3326	-6
CC(C)C[C@H]1CNC(=O)C(=O)N1CC1CCN(CC2CCC(C(C)(C)C)CC2)CC1 (some centres not stated)	0	-3	3979	0
Cc1c(/C=N/NC(=O)c2cc(=O)[nH]c(=O)[nH]2)c2ccccn2c1C(=O)c1ccccc1	3	5	19024*	1
COC(=O)COC(=O)CC(CC(N)=O)c1ccccc1 (configuration not stated)	1	1	22984*	-1
COc1ccc(OC)c(N/C(C)=C/C(=O)c2ccc(C)o2)c1	u	-7	20443*	-1
Cn1nc(C(F)(F)F)c(C(=O)Nc2ccc(C(F)(F)F)cc2)c1Cl	0	-8	4378	-12
CCCc1nnc(NC(=O)CCC(=O)NCc2ccccc2OC)s1	0	0	22157*	-2
Cc1onc(-c2ccccc2)c1C(=O)Nc1sc2c(c1C(N)=O)CCC2	1	-14	8435	-8
Brc1ccc(-c2nc(-c3ccccc3)no2)o1	2	2	22544*	-1
CN(C)CCNc1nc(-c2ccco2)c2c(c1C#N)CC(C)(C)OC2	-2	-1	24132*	2
CC(C)(C)C(=O)N(CCN(C(=O)C(C)(C)C)c1ccccc1)c1ccccc1	1	-1	23201*	0
COc1ccc(NC(=O)c2cc(-c3cccc(OC)c3)on2)cc1	0	-14	6077	4
C/C(=N\NC(=O)c1ccccc1O)c1c(O)cc(C)oc1=O	11	17	17536*	3
O=C(Nc1nnc(SCc2ccccc2)s1)c1cccs1	0	0	2670	-2
C#CCOC(=O)Nc1cccn(Cc2c(Cl)cccc2Cl)c1=O	-3	-3	16958*	-5
O=C(Nc1ccc(-c2nc3ccccc3o2)c(O)c1)c1cc(-n2cnnc2)ccc1Cl	-2	-2	21640*	1
Cc1noc(C)c1S(=O)(=O)N(C)C[C@H]1OCc2cnnn2CCCC(=O)N([C@H](C)CO)C[C@H]1C	0	-5	3792	-12
COc1ccc(C(=O)N2CCCC(c3nc(-c4cccs4)no3)C2)cc1 (configuration not stated)	-2	-2	19734*	-4
CN1CCC(N2CCN(C3CN(Cc4ccc(F)cc4)S(=O)(=O)C3)CC2)CC1 (configuration not stated)	0	-3	5786	5
O=C(c1cnc(Cc2c[nH]c3ccccc23)c(I)c1)N1CCOCC1	0	-2	3720	0
COc1ccc(C(=O)NC(=S)NCc2ccccc2)cc1OC	-1	-5	4884	-5
COc1ccc(-n2ncc3c(NCc4ccco4)ncnc32)cc1	-1	-4	11032	0
CCCCOC(=O)c1cccc(NC(=O)CCC(=O)O)c1	u	-1	20646*	1
CN(C)[C@H]1CCN([C@@H]2CS(=O)(=O)N[C@H]2COCc2ccccc2)C1	-2	-9	6098	-4
CCCCn1c(CN2CCN(c3cccc(Cl)c3)CC2)nc2c1c(=O)n(C)c(=O)n2C	6	7	19625*	-12
SMILES	BoNT A protease	BoNT F protease	Autofluor counter	Anthrax LF inh2
Fc1ccc(CSc2ncnc3sc4c(c23)CCCC4)cc1	2	1	19865*	-6
O=C(Nn1c(-c2ccccc2)nc2ccccc2c1=O)C1CCC1	4	4	21456*	1
Cc1nc2ccccc2c(=O)n1NC(=O)c1c(O)c2c(n(CC(C)C)c1=O)CCCC2	1	2	19971*	0
COC(=O)c1ccccc1NC(=O)c1noc2c1CCCC2	2	1	19950*	-2
CC(C)c1ccccc1NC(=O)Nc1nnc([C@@H]2C[C@H](O)[C@@H](CO)O2)s1	1	-5	2643	-4
Cc1cnc(C(=O)N2CCN(S(=O)(=O)c3ccc4ccccc4c3)CC2)cn1	0	1	20208*	0
O=C(NC1CCCCC1)C1c2ccccc2OCC(=O)N1CCc1ccccc1 (configuration not stated)	-1	1	5748	0
COc1ccc(COC(=O)c2ccc(C)c(S(=O)(=O)N3CCOCC3)c2)cc1F	-2	0	6218	1
CN(c1cccc(F)c1)c1cc2c(c3c1ccn3C)C1CCC2C1 (configuration not stated)	-1	-5	4440	-16
COc1ccccc1N1CCN(C(=O)c2ccc(CS(=O)(=O)c3ccccc3OC)o2)CC1	-1	-4	16680*	-1

Assay outcomes as filed in PubChem BioAssay.
